The record followed here is PubChem BioAssay.

Active and inactive are the calls of the source.

The nature of experiment [1]: binders of probe aFSTL3 on microarray, primary screen, stem cell growth factor project, biochemical, small-molecule microarray, fluorescence 635/667 (AID 1064).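 Further: measures binding of the biotinylated anti-FSTL3 antibody to printed compounds.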 The following applies: higher = more signal.
A short description of experiment [2]: binders from COS7 lysate, DM2A8 probe, primary screen, torsin A project, cell lysate, small-molecule microarray, fluorescence 635/667 (AID 1065). The following applies: higher = more signal, COS7 lysate expressing mutant human TOR1A.
Experiment [3] in a line: binders of probe aFGF2 on microarray, primary screen, stem cell growth factor project, biochemical, small-molecule microarray, fluorescence 635/667 (AID 1067).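 Further: measures binding of biotinylated aFGF2 protein to printed compounds on slides; z-score merges feature fluorescence and signal-to-noise across triplicate slides.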 The following applies: higher = more signal.
Experiment [4] is described as follows: binders of probe aFGF10 on microarray, primary screen, stem cell growth factor project, biochemical, small-molecule microarray, fluorescence 635/667 (AID 1071).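 Further: score merges 667 nm spot intensity and signal to noise from triplicate slides.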 The following applies: higher = more signal.
Experiment [5] concerns the target Neurogenic locus notch homolog protein 2 (Homo sapiens) (UniProt Q04721). Briefly: Notch2 binders on small-molecule microarrays, primary screen, biochemical, small-molecule microarray, 635 nm fluorescence, stem cell growth factors (AID 1073). The following applies: Notch2 binding, higher = more signal.
Experiment [6] has as its target Pro-neuregulin-1, membrane-bound isoform (Homo sapiens) (UniProt Q02297). Briefly: NRG1 binders on small-molecule microarrays, primary screen, psychiatric disease protein project, biochemical, small-molecule microarray, fluorescence 635/667 (AID 1075).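 Further: score combines 667 nm spot fluorescence with signal to noise.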 Particulars: NRG1 binding, 635 nm fluorescence, higher = more signal.
Experiment [7] deals with Neuregulin-1 EGF-like domain. In words: binders of neuregulin-1 EGF-like domain, primary screen, biochemical, small-molecule microarray, 635 nm fluorescence (AID 1081).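 Further: binding of the protein to compounds printed on small-molecule microarray slides.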 Particulars: small-molecule microarray binding, higher = more signal.
The nature of experiment [8]: FRG1 promoter luciferase signal modulators, primary screen, FRG1 inhibition for FSHD, cell-based, C2C12 myotubes, firefly/Renilla luciferase, luminescence (AID 1084). Particulars: higher = more signal, called active from +8 up or from −8 down.
The nature of experiment [9]: binders of probe aFST on microarray, primary screen, stem cell growth factor project, biochemical, small-molecule microarray, fluorescence 635/667 (AID 1086).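 Further: score merges 667 nm fluorescence with signal-to-noise of each printed compound spot.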 Particulars: higher = more signal.
A short description of experiment [10]: binders of probe aHhip on microarray, primary screen, stem cell growth factor project, biochemical, small-molecule microarray, fluorescence 635/667 (AID 1087).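 Further: score merges spot fluorescence at 667nm with spot signal to noise ratio.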 Particulars: higher = more signal.

Pro-neuregulin-1, membrane-bound isoform (Homo sapiens), sequence (Q02297 whole entry, looked up, the tested form may be a part, canonical isoform): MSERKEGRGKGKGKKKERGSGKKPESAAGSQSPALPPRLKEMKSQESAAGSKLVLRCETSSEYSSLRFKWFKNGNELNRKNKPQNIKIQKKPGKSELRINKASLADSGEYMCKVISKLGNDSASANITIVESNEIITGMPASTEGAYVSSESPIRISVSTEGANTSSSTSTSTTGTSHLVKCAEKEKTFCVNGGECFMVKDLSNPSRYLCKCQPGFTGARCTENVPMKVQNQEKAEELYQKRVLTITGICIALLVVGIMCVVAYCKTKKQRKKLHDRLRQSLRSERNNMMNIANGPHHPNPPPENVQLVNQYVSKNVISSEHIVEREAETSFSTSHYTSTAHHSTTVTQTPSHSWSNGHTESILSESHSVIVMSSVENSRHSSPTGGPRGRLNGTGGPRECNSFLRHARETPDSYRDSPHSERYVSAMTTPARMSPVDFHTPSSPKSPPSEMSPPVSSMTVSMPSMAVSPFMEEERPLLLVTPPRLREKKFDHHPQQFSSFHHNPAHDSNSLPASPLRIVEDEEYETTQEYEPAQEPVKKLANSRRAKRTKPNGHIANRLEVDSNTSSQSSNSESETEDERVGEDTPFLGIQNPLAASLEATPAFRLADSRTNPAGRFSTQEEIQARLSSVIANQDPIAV
Neurogenic locus notch homolog protein 2 (Homo sapiens), sequence (Q04721 whole entry, looked up, canonical isoform): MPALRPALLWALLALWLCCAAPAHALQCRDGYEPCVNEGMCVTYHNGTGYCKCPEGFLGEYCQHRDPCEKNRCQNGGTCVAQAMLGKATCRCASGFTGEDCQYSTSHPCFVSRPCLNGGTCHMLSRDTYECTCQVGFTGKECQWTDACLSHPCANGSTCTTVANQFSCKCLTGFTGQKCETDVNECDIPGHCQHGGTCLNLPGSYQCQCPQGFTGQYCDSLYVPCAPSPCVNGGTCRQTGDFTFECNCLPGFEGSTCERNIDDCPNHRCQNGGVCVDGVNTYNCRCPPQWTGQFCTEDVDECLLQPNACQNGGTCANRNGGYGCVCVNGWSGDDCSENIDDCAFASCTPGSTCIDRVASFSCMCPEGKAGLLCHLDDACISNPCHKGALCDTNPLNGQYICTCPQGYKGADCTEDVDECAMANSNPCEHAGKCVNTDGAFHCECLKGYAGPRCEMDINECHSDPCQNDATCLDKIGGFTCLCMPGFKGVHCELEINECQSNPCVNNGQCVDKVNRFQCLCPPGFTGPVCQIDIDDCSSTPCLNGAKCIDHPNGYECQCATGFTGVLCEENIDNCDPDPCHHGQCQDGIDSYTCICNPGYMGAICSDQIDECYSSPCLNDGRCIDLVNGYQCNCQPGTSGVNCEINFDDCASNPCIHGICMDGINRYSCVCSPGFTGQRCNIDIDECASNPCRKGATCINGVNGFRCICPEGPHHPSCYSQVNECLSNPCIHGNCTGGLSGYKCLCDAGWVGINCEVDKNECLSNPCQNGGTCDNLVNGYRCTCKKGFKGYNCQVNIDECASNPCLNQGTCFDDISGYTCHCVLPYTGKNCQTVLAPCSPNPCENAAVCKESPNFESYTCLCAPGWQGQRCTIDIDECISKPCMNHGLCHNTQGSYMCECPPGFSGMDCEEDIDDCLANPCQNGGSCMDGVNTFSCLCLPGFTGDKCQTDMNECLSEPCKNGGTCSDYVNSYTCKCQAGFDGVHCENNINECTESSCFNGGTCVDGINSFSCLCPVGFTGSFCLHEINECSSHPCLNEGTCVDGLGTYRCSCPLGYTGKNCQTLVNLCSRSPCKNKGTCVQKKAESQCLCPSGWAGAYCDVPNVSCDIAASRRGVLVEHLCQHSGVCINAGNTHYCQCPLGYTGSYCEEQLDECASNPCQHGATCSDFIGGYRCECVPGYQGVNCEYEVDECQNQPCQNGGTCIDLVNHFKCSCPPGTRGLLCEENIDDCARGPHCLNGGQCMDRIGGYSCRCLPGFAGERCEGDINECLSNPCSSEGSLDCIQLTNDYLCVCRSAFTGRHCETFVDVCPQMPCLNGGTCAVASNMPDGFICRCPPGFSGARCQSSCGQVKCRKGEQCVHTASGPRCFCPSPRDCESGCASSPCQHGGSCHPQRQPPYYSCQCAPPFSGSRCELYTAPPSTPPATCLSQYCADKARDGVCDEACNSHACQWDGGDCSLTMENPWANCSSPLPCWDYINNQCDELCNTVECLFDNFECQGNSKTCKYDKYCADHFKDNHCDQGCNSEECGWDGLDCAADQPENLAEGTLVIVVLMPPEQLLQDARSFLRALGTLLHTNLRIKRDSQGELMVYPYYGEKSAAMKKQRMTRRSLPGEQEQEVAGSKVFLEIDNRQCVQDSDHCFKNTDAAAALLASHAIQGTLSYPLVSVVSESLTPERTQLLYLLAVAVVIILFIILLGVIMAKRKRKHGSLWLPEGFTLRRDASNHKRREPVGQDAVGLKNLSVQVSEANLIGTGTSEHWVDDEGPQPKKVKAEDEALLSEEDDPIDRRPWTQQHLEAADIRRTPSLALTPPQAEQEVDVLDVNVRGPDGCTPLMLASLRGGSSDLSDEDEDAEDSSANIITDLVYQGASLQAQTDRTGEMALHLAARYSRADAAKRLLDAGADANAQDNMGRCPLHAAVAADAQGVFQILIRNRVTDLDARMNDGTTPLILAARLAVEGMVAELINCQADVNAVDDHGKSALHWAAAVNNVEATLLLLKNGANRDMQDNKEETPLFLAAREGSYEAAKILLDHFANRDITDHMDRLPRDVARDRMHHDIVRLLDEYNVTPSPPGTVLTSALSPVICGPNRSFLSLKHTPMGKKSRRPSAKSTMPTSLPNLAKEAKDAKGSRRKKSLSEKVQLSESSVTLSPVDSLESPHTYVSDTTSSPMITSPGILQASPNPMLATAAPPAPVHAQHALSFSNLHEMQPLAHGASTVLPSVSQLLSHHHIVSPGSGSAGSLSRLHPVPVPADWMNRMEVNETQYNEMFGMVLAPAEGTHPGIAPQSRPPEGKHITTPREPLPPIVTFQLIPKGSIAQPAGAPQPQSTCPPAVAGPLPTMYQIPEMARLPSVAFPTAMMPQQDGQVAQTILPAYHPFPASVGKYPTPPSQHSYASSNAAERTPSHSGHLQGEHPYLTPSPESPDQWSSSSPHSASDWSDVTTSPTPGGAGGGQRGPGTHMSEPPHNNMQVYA

Regarding `CC(C)NC(=O)[C@@]1(Cc2ccccc2I)c2ccccc2C(=O)N(Cc2ccccc2Cl)[C@H]1c1ccc(CO)cc1`, the composite z-score in experiment [1] was 0.232; in experiment [2], 0.152; in experiment [3], 0.028; in [4] it was 0.504; in experiment [5] it was 0.917; in experiment [6], 1.19. Further, the composite z-score was 1.22 in experiment [7], 0.237 in [9] and -0.0994 in [10]. The z-score in experiment [8] is -2.18 (inactive).
In the case of `COCCOC(=O)N1C(=O)[C@@]2(c3cc(C#CCCO)ccc31)[C@H](c1ccc(O)cc1)N1[C@H](c3ccccc3)[C@H](c3ccccc3)OC(=O)[C@H]1[C@@H]2C(=O)N1CCN(c2ncccn2)CC1`, the composite z-score is -0.788 in [1]; 0.325 in experiment [2]; 0.005 in experiment [3]; 0.792 in [4]; 1.44 in experiment [5]; 1.49 in experiment [6]. The composite z-score in experiment [7] came out at 1.24; in experiment [9], 0.437; in experiment [10], 0.783. Moreover, the z-score in experiment [8] was -0.606 (inactive).
On to `COc1ccc([C@H]2C[C@H]3C(I)=C[C@@H]2C(=O)[C@]32CO2)cc1`, for which the composite z-score in experiment [1] was -0.434; in experiment [2] it was 0.241; in experiment [3] it was -0.12; in experiment [4], 0.17; in experiment [5], 0.0021; in experiment [6], -0.645. Further, the composite z-score was -0.571 in [7], 0.169 in experiment [9] and -0.0237 in experiment [10]. In addition, the z-score in [8] was 2.29 (inactive).
On to `O=C1[C@H]2C=C(I)[C@H](C[C@@H]2OCCCCO)[C@@]12CO2`, for which the composite z-score is -0.0695 in experiment [1]; 2.01 in [2]; 0.209 in experiment [3]; -0.484 in experiment [4]; -0.542 in experiment [5]; -0.456 in experiment [6]. In addition, the composite z-score in experiment [7] is 0.576; in [9], -0.174; in experiment [10], 0.162. Further, the z-score in [8] was 0.988 (inactive).
Consider `CCOC(=O)C1=CCC(c2ccc(F)cc2)N(S(=O)(=O)c2ccc(C)cc2)C1` (stereo not given), for which the composite z-score in [1] is 0.605; in [2] it was 0.816; in experiment [3], 0.0198; in experiment [4], -0.105; in [5] it was 0.552; in experiment [6], 0.199. The composite z-score in experiment [7] was 0.116; in experiment [9] it was 0.135; in [10] it was -0.226. For the same compound, in experiment [8], the z-score is -2.7 (inactive).
As to `NC(=O)N1C(=O)C2C(C1=O)C1C=C(CCCO)C2C(C2CC2)N1Cc1cc2c(cc1Br)OCO2` (stereo not given), the composite z-score was 0.225 in [1]; -0.13 in [2]; -0.093 in experiment [3]; -0.33 in experiment [4]; -0.191 in experiment [5]; 0.946 in [6]. Moreover, the results for the composite z-score in experiment [7], in experiment [9] and in experiment [10] were 0.982, 0.0364 and -0.0994, respectively. Besides, the z-score in [8] was -0.472 (inactive).
On to `O=C1C2C=CC(C(O)c3cc(C(F)(F)F)cc(C(F)(F)F)c3)N(Nc3ccccc3)C2C(=O)N1c1ccccc1` (stereo not given), for which the composite z-score was 0.281 in experiment [1]; 1.2 in [2]; -0.0064 in experiment [3]; 0.35 in experiment [4]; 0.649 in [5]; 1.8 in experiment [6]. For the same compound, the composite z-score in experiment [7] was 1.12; in experiment [9] it was 0.664; in experiment [10], -0.0994. The z-score in experiment [8] is 0.995 (inactive).
For `CC(=O)NCCCC[C@@H]1NC(=O)[C@H]2C[C@@H](C(=O)O)[C@@H](c3ccc(O)cc3)N2C1=O`, the composite z-score in experiment [1] is -0.0025; in experiment [2], 0.843; in experiment [3], -0.0135; in [4], 0.607; in experiment [5] it was 1.23; in experiment [6], 1.1. Also, the composite z-score in [7] is 1.3; in experiment [9], 0.904; in experiment [10] it was 0.213. Also, the z-score in experiment [8] was -0.316 (inactive).
On to `O=C1O[C@@H](c2ccccc2)[C@@H](c2ccccc2)N2[C@@H](c3ccc(OCCO)cc3)[C@]3(C(=O)Nc4ccc(C#CCCO)cc43)[C@@H](C(=O)NC[C@H](O)c3ccccc3)[C@H]12`, for which the composite z-score in experiment [1] was 0.193; in [2], 0.458; in [3] it was -0.0281; in experiment [4] it was 0.902; in experiment [5], 0.578; in experiment [6], 1.01. Moreover, the composite z-score worked out at 1.17 in experiment [7], 0.456 in experiment [9] and 0.0052 in [10]. For the same compound, in [8], the z-score was -0.772 (inactive).
Turning to `CCOc1ccc(N2C(=O)CSC2c2cccc([N+](=O)[O-])c2)cc1` (stereo not given), the composite z-score in experiment [1] is -0.368; in experiment [2], -0.113; in [3], 0.0525; in experiment [4] it was 0.839; in experiment [5], 1.22; in [6], 1.64. The composite z-score in [7] was 1.29; in experiment [9], 0.569; in [10], -0.199. In addition, the z-score in experiment [8] is 0.541 (inactive).
Take `CN1C(=O)C2C=CC(C(O)c3ccccc3)N(N3CCCCC3)C2C1=O` (stereo not given): the composite z-score was -0.239 in experiment [1]; 0.876 in [2]; 0.054 in experiment [3]; 1.02 in experiment [4]; 1.42 in experiment [5]; 1.62 in experiment [6]. Besides, the composite z-score in experiment [7] is 1.02; in experiment [9], 0.406; in experiment [10], -0.0346. Also, in [8], the z-score was -1.13 (inactive).
For `CO[C@H]1O[C@H](CO)[C@@H](OC(=O)Nc2ccccc2-c2ccccc2)[C@H](OC(=O)Nc2ccccc2-c2ccccc2)[C@@H]1OC(=O)Nc1ccccc1-c1ccccc1`, the composite z-score in experiment [1] is 0.0212; in experiment [2] it was 0.503; in experiment [3], -0.152; in [4] it was 1.03; in experiment [5] it was 1.1; in experiment [6], 1.35. Further, the composite z-score in [7] is 1.19; in experiment [9], 0.807; in experiment [10], -0.189. The z-score in experiment [8] is 0.722 (inactive).
Turning to `O=C1C[C@@](C(=O)NCc2ccccc2)(c2ccc([N+](=O)[O-])cc2)[C@@H](c2ccc(CO)cc2)N1CC12CC3CC(CC(C3)C1)C2`, the composite z-score in [1] was -0.237; in experiment [2], 0.447; in [3] it was 0.0024; in experiment [4] it was 0.435; in [5], 0.815; in experiment [6] it was 0.939. Moreover, the figures for the composite z-score in [7], in [9] and in experiment [10] were 1.27, 0.282 and -0.0994, respectively. In addition, the z-score in experiment [8] is -2.72 (inactive).
